Source: PubChem BioAssay (EPA / NIEHS)
Activity calls are given as the source filed them. Rule for the calls: active = hit-call score of the fitted dose curve at least 0.9, where 1 is the maximum; inactive = score below 0.9.

How the values were obtained:
[1] = ATG_GLI_CIS: Attagene CIS-FACTORIAL HepG2 Assay for human Zinc Finger Protein GLI1 (AID 2282945); settings: HepG2, Attagene cis-factorial reporter mRNA, GLI element; actives raise or lower the signal
Summary of the method: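 Transiently transfected HepG2 cells report endogenous transcription factor activity via cis-element-driven reporter units. After 24 h compound exposure, reporter mRNA was measured by RT-PCR with capillary electrophoresis; bidirectional fitting against DMSO baseline.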

[2] = ATG_M_32_CIS: Attagene CIS-FACTORIAL HepG2 Assay for M32 Transcription Factor (Internal Marker) (AID 2282949); settings: HepG2 Attagene cis-factorial M32 reporter, mRNA; actives raise or lower the signal;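 note: background control marker of the multiplexed CIS panel rather than a real target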
Summary of the method: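 Using DMSO as baseline, bidirectional curve fits were applied to reporter mRNA signals. These came from transiently transfected HepG2 cells exposed for 24 h, with RNA analysed by RT-PCR, FAM primer extension, HpaI digestion and CE.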

[3] = ATG_M_06_CIS: Attagene CIS-FACTORIAL HepG2 Assay for M06 Transcription Factor (Internal Marker) (AID 2282950); settings: HepG2 Attagene CIS-FACTORIAL M06 internal marker reporter; actives raise or lower the signal
Summary of the method: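 Internal background marker within multiplexed cis-reporter HepG2 system. Cells transiently transfected, dosed 24 h; reporter mRNA measured by RT-PCR, HpaI digestion and capillary electrophoresis. Bidirectional fit relative to DMSO.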

[4] = target: Hypoxia-inducible factor 1-alpha (Homo sapiens) (UniProt Q16665); assay: ATG_HIF1a_CIS: Attagene CIS-FACTORIAL HepG2 Assay for human Hypoxia Inducible Factor 1 (HIF1A) (AID 2282951); settings: HepG2 Attagene cis-factorial HIF1a reporter transcription; actives raise or lower the signal
Summary of the method: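 HepG2 cells transiently transfected with multiple cis-regulated reporter transcription units measure endogenous transcription factor activity. After 24 h exposure, reporter mRNA is quantified by RT-PCR with 6-FAM labelling, HpaI digestion and capillary electrophoresis. Bidirectional fitting against DMSO.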

[5] = target: Hepatocyte nuclear factor 6 (Homo sapiens) (UniProt Q9UBC0); assay: ATG_HNF6_CIS: Attagene CIS-FACTORIAL HepG2 Assay for human Hepatocyte Nuclear Factor 6 (HNF6) (AID 2282952); settings: HepG2 Attagene cis-factorial HNF6 reporter transcription; actives raise or lower the signal
Summary of the method: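 First, HepG2 cells were transfected with the multiplexed cis reporter library and dosed with chemical for 24 h. Next, RNA was reverse-transcribed, PCR-amplified and fluorescently labelled. Finally, HpaI-digested fragments were read by capillary electrophoresis.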

[6] = target: Heat shock factor protein 1 (Homo sapiens) (UniProt Q00613); assay: ATG_HSE_CIS: Attagene CIS-FACTORIAL HepG2 Assay for human Heat Shock Transcription Factor 1 (HSE) (AID 2282953); settings: HepG2 HSE cis-reporter, Attagene RNA transcription; actives raise or lower the signal
Summary of the method: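 HepG2 cells transfected with cis-promoter reporter units sensing endogenous transcription factor activity; reporter mRNA quantified 24 h post-dose by RT-PCR and capillary electrophoresis of 6-FAM-labelled products. Bidirectional fitting against DMSO.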

[7] = ATG_MRE_CIS: Attagene CIS-FACTORIAL HepG2 Assay for human Metal Responsive Element (MRE) (AID 2282954); settings: HepG2 MRE cis-reporter transcription, Attagene multiplex; actives raise or lower the signal
Summary of the method: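 RT-PCR/capillary electrophoresis readout of reporter mRNA, 24 h post-dosing, in HepG2 cells transfected with multiplexed cis-regulated reporter constructs. Gain or loss of signal fitted bidirectionally against DMSO baseline.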

[8] = target: Paired box protein Pax-6 (Homo sapiens) (UniProt P26367); assay: ATG_Pax6_CIS: Attagene CIS-FACTORIAL HepG2 Assay for human Paired Box 6 (PAX6) (AID 2282956); settings: HepG2 CIS-FACTORIAL PAX6 reporter transcription, RNA readout; actives raise or lower the signal
Summary of the method: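 Fluorescent RT-PCR products separated by capillary electrophoresis report PAX6-linked promoter mRNA in HepG2 cells 24 h post-dose. Curves fitted bidirectionally, DMSO as negative control.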

[9] = ATG_PPRE_CIS: Attagene CIS-FACTORIAL HepG2 Assay for human Peroxisome Proliferator-activated Response Element (PPRE) (AID 2282958); settings: HepG2 PPRE cis-element reporter, Attagene transcription factor profiling; actives raise or lower the signal
Summary of the method: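 HepG2 cells are transiently transfected with multiplexed cis-promoter reporter units to report endogenous PPAR activity. After 24 h dosing, reporter mRNA is read by RT-PCR and capillary electrophoresis. Fitting is bidirectional against DMSO.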

[10] = ATG_RORE_CIS: Attagene CIS-FACTORIAL HepG2 Assay for human RAR-related Orphan Receptor Element (RORE) (AID 2282959); settings: HepG2 Attagene cis-factorial RORE reporter, mRNA; actives raise or lower the signal
Summary of the method: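 HepG2 cells carrying transiently transfected cis-regulated reporter units; RORE-driven reporter mRNA quantified 24 h post-dosing by RT-PCR, 6-FAM primer extension, HpaI digestion and capillary electrophoresis. Bidirectional fit versus DMSO.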

[11] = ATG_Sox_CIS: Attagene CIS-FACTORIAL HepG2 Assay for human SRY-box transcription factor (SOX) (AID 2282960); settings: HepG2 Attagene cis-factorial SOX reporter, mRNA; actives raise or lower the signal
Summary of the method: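 HepG2 cells transiently transfected with multiple cis-regulated reporter units, then dosed for 24 h. Reporter mRNA quantified by RT-PCR, fluorescent labelling, HpaI digestion and capillary electrophoresis; bidirectional fit versus DMSO.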

[12] = target: Transcription factor Sp1 (Homo sapiens) (UniProt P08047); assay: ATG_Sp1_CIS: Attagene CIS-FACTORIAL HepG2 Assay for human Specificity Protein 1 (Sp1) (AID 2282961); settings: HepG2 Sp1 cis-reporter transcription, actives raise or lower the signal
Summary of the method: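 HepG2 cells transiently transfected with multiplexed cis-regulated reporter constructs, chemical exposure 24 h. Reporter mRNA quantified by RT-PCR with capillary electrophoresis; bidirectional fit relative to DMSO.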

[13] = ATG_SREBP_CIS: Attagene CIS-FACTORIAL HepG2 Assay for human Sterol Regulatory Element Binding (SREBP) (AID 2282962); settings: HepG2 Attagene cis-factorial SREBP reporter, mRNA; actives raise or lower the signal
Summary of the method: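 Endogenous factor activity is measured in HepG2 through multiplexed reporter units under cis-element control. Following a 24 h incubation, reporter transcripts are reverse-transcribed, PCR-amplified and sized by capillary electrophoresis; activity is fitted in both directions relative to DMSO.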

[14] = target: Signal transducer and activator of transcription 3 (Homo sapiens) (UniProt P40763); assay: ATG_STAT3_CIS: Attagene CIS-FACTORIAL HepG2 Assay for human Signal Transducer and Activator of Transcription 3 (STAT3) (AID 2282963); settings: HepG2, Attagene cis-factorial STAT3 reporter transcription; actives raise or lower the signal
Summary of the method: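 Readout: fluorescent reporter mRNA fragments resolved by capillary electrophoresis. Setup: HepG2 transfected with MRTUs reporting endogenous transcription-factor activity, dosed 24 h. Gain or loss of signal fitted bidirectionally against DMSO control.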

[15] = ATG_ISRE_CIS: Attagene CIS-FACTORIAL HepG2 Assay for human Interferon Regulatory Factor 1 (IRF1) binding to an Interferon-Stimulated Response Element (ISRE) (AID 2282948); settings: HepG2 ISRE cis-reporter (Attagene), mRNA transcription readout; actives raise or lower the signal
Summary of the method: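 Multiplexed mRNA reporter readout in human liver HepG2 cells: cis-element-driven reporters transfected, compound added for 24 h, transcripts amplified, fluorescently labelled and sized by capillary electrophoresis; curve fitting bidirectional against DMSO.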

[16] = ATG_PBREM_CIS: Attagene CIS-FACTORIAL HepG2 Assay for human Phenobarbital-responsive Enhancer Module (PBREM) (AID 2282955); settings: HepG2 PBREM cis-reporter, Attagene multiplexed transcription; actives raise or lower the signal
Summary of the method: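 HepG2 cells transiently transfected with multiple cis-regulated reporter units measure endogenous transcription factor activity; 24 h compound exposure. Reporter mRNA quantified by RT-PCR, fluorescent labelling, HpaI digestion and capillary electrophoresis; bidirectional fit versus DMSO.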

[17] = ATG_PXRE_CIS: Attagene CIS-FACTORIAL HepG2 Assay for human Pregnane X Receptor Element (PXRE) (AID 2282957); settings: HepG2 Attagene CIS-FACTORIAL PXRE reporter, mRNA; actives raise or lower the signal
Summary of the method: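 After a 24 h chemical incubation, total RNA from transfected HepG2 cells was reverse-transcribed and reporter cDNA amplified, FAM-labeled, HpaI-digested and sized by capillary electrophoresis. DMSO served as baseline for bidirectional curve fitting.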

[18] = ATG_TA_CIS: Attagene CIS-FACTORIAL HepG2 Assay for human TA Basal Promoter (AID 2282964); settings: HepG2 Attagene CIS-factorial TA basal promoter reporter; actives raise or lower the signal
Summary of the method: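 HepG2 cells transiently transfected with multiple reporter units under cis promoter elements, reporting endogenous transcription factor activity; this endpoint tracks the TA basal promoter as background control. Reporter mRNA after 24 h dosing measured by RT-PCR/capillary electrophoresis; bidirectional fits versus DMSO.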

Chain of Paired box protein Pax-6 (Homo sapiens) (P26367 whole entry, looked up): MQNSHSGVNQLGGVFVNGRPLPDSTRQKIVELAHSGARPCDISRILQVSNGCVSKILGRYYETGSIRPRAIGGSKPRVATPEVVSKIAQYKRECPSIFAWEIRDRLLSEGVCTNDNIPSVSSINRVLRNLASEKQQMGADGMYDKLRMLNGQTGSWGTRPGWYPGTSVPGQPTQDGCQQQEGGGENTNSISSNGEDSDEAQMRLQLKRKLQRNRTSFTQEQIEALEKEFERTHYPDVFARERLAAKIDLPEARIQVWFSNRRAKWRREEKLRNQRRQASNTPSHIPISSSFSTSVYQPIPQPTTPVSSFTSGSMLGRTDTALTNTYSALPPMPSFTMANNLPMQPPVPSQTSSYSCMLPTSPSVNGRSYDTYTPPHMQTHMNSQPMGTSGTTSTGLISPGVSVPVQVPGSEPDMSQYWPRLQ
Chain of Transcription factor Sp1 (Homo sapiens) (P08047 whole entry, looked up): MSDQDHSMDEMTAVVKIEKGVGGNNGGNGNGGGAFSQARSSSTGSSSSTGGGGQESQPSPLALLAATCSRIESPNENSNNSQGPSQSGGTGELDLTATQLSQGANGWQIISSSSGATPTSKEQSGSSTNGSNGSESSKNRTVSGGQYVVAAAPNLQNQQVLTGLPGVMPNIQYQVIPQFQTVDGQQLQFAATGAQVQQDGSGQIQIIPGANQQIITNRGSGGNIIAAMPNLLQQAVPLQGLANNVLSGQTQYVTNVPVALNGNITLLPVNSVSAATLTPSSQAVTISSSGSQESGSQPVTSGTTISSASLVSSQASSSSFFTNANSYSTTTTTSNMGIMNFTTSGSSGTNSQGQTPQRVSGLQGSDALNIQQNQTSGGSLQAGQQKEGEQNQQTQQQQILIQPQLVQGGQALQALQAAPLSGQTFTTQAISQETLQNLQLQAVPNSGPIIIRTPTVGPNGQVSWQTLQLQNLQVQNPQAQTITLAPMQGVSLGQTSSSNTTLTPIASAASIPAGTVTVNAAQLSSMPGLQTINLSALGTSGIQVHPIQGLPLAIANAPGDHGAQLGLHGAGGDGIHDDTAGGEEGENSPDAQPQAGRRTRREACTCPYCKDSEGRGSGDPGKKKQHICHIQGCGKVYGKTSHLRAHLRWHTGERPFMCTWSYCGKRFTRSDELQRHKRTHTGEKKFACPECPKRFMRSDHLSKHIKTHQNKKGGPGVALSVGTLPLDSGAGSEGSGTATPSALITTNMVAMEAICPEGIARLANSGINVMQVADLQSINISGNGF
Chain of Hepatocyte nuclear factor 6 (Homo sapiens) (Q9UBC0 whole entry, looked up, the tested form may be a part): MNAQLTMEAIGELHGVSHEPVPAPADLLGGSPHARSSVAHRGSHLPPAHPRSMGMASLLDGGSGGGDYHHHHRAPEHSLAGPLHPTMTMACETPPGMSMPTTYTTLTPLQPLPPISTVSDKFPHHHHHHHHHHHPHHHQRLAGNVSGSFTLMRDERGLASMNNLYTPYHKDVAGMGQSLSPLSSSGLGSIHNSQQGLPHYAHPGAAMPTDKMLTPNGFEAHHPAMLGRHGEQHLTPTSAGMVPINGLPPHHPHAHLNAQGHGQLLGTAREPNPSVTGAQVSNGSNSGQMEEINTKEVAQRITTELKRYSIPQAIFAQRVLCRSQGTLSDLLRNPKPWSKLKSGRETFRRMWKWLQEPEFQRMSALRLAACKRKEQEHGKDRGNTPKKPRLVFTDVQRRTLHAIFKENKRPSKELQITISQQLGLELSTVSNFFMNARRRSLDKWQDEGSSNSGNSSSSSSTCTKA
Chain of Heat shock factor protein 1 (Homo sapiens) (Q00613 whole entry, looked up): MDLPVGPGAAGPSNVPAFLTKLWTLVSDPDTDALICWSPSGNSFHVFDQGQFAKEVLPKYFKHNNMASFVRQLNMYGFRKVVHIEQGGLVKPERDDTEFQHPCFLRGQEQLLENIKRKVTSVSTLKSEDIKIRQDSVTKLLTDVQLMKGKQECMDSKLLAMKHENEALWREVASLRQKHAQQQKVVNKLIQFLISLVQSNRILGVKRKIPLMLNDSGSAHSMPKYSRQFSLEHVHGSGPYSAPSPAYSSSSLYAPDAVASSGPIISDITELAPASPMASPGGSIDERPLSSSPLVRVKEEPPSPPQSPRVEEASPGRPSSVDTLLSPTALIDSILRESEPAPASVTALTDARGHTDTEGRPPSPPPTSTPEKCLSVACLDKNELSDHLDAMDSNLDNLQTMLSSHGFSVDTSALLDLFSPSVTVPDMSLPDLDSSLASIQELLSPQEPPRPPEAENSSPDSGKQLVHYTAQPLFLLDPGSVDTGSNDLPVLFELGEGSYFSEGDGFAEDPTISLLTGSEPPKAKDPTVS
Chain of Signal transducer and activator of transcription 3 (Homo sapiens) (P40763 whole entry, looked up, the tested form may be a part): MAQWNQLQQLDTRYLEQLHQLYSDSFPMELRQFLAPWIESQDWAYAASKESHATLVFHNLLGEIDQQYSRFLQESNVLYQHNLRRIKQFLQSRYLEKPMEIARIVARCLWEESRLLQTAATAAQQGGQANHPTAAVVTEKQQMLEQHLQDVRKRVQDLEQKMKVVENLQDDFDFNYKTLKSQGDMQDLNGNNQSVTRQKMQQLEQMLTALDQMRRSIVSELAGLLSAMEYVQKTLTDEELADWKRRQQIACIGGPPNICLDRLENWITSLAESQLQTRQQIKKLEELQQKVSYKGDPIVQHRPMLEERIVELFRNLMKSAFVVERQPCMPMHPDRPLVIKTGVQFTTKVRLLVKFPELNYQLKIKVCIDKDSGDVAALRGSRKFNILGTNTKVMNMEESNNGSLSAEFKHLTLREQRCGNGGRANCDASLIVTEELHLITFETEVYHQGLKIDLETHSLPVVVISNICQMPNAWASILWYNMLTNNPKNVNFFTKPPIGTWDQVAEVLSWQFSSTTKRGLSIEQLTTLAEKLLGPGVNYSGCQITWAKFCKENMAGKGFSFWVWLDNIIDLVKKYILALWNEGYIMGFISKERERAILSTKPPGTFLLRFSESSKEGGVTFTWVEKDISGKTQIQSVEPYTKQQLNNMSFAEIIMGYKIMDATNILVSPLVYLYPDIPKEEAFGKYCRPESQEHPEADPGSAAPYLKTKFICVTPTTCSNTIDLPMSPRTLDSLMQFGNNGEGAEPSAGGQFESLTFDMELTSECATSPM
Chain of Hypoxia-inducible factor 1-alpha (Homo sapiens) (Q16665 whole entry, looked up): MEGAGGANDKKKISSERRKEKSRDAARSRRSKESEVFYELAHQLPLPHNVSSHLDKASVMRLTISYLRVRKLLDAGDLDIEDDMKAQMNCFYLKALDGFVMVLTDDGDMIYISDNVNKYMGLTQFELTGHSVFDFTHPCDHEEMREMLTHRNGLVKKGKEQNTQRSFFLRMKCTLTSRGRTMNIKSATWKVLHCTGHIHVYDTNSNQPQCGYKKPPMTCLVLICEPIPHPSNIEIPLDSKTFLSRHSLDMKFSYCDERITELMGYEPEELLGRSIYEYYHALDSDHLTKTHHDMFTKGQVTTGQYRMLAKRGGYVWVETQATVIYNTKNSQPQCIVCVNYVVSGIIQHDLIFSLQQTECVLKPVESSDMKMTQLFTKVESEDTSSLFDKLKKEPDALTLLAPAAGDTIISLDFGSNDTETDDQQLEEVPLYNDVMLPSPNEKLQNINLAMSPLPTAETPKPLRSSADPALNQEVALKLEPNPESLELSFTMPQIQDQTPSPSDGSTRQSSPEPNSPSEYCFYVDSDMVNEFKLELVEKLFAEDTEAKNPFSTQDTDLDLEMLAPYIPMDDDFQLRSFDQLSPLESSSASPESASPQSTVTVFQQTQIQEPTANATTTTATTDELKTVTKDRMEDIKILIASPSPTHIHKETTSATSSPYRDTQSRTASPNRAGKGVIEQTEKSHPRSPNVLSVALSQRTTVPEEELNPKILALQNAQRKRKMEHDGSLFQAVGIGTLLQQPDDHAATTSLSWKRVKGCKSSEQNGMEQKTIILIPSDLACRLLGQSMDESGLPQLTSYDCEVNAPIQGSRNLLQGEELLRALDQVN

CCCCCCCOC(C)=O
outcome [1]: inactive
outcome [2]: inactive
outcome [3]: inactive
outcome [4]: inactive
outcome [5]: inactive
outcome [6]: inactive
outcome [7]: inactive
outcome [8]: inactive
outcome [9]: inactive
outcome [10]: inactive
outcome [11]: inactive
outcome [12]: inactive
outcome [13]: inactive
outcome [14]: inactive

NNC(=O)OCc1ccccc1
outcome [1]: inactive
outcome [15]: inactive
outcome [3]: inactive
outcome [4]: inactive
outcome [5]: inactive
outcome [6]: inactive
outcome [7]: inactive
outcome [16]: inactive
outcome [17]: inactive
outcome [9]: inactive
outcome [10]: inactive
outcome [11]: inactive
outcome [12]: inactive
outcome [13]: inactive
outcome [14]: inactive
outcome [18]: inactive

COc1ccc(C(C)=O)cc1
outcome [1]: inactive
outcome [15]: inactive
outcome [2]: inactive
outcome [3]: inactive
outcome [4]: inactive
outcome [5]: inactive
outcome [7]: inactive
outcome [16]: inactive
outcome [10]: inactive
outcome [11]: inactive
outcome [12]: inactive
outcome [13]: inactive
outcome [14]: inactive

CCCCCCCCCCCCOCCOS(=O)(=O)O
outcome [1]: inactive
outcome [15]: inactive
outcome [2]: inactive
outcome [3]: inactive
outcome [4]: inactive
outcome [5]: inactive
outcome [7]: inactive
outcome [16]: inactive
outcome [8]: inactive
outcome [9]: inactive
outcome [10]: inactive
outcome [11]: inactive
outcome [12]: inactive
outcome [13]: inactive
outcome [14]: inactive
outcome [18]: inactive

OCCN1CCOCC1
outcome [1]: inactive
outcome [15]: inactive
outcome [3]: inactive
outcome [4]: inactive
outcome [5]: inactive
outcome [6]: inactive
outcome [7]: inactive
outcome [16]: inactive
outcome [8]: inactive
outcome [17]: inactive
outcome [9]: inactive
outcome [10]: inactive
outcome [11]: inactive
outcome [12]: inactive
outcome [13]: inactive
outcome [14]: inactive
outcome [18]: inactive

CC/C=C\CCCCO
outcome [1]: inactive
outcome [2]: inactive
outcome [3]: inactive
outcome [4]: inactive
outcome [5]: inactive
outcome [6]: inactive
outcome [7]: inactive
outcome [8]: inactive
outcome [17]: inactive
outcome [10]: inactive
outcome [11]: inactive
outcome [12]: inactive
outcome [13]: inactive
outcome [14]: inactive
outcome [18]: inactive

COC(=O)c1ccc(C(=O)OC)cc1
outcome [1]: inactive
outcome [15]: inactive
outcome [2]: inactive
outcome [3]: inactive
outcome [4]: inactive
outcome [5]: inactive
outcome [7]: inactive
outcome [16]: inactive
outcome [8]: inactive
outcome [17]: inactive
outcome [10]: inactive
outcome [11]: inactive
outcome [12]: inactive
outcome [14]: inactive

CCCCCCOc1ccc(O)cc1
outcome [1]: inactive
outcome [15]: inactive
outcome [3]: inactive
outcome [4]: inactive
outcome [5]: inactive
AC50 [6]: 11.3 µM (active)
AC50 [7]: 47.7 µM (active)
outcome [16]: inactive
AC50 [8]: 33.4 µM (active)
AC50 [17]: 5.85 µM (active)
outcome [9]: inactive
outcome [10]: inactive
outcome [11]: inactive
outcome [12]: inactive
outcome [13]: inactive
outcome [14]: inactive
AC50 [18]: 39.2 µM (active)

CCCCCCCCCCCCS
outcome [1]: inactive
outcome [15]: inactive
outcome [3]: inactive
outcome [4]: inactive
outcome [5]: inactive
outcome [6]: inactive
outcome [16]: inactive
outcome [8]: inactive
AC50 [17]: 33.4 µM (active)
outcome [9]: inactive
outcome [10]: inactive
outcome [11]: inactive
outcome [12]: inactive
AC50 [13]: 33.4 µM (active)
outcome [14]: inactive
outcome [18]: inactive

CCCCCCCCCCO[C@@H]1O[C@H](CO)[C@@H](O)[C@H](O)[C@H]1O
outcome [1]: inactive
outcome [15]: inactive
outcome [3]: inactive
outcome [4]: inactive
outcome [5]: inactive
outcome [6]: inactive
outcome [7]: inactive
outcome [16]: inactive
outcome [8]: inactive
outcome [9]: inactive
outcome [10]: inactive
outcome [11]: inactive
outcome [12]: inactive
outcome [13]: inactive
outcome [14]: inactive

COc1cc(OC)c2ccc(=O)oc2c1
outcome [1]: inactive
outcome [15]: inactive
outcome [3]: inactive
outcome [4]: inactive
outcome [5]: inactive
outcome [6]: inactive
outcome [8]: inactive
outcome [9]: inactive
outcome [10]: inactive
outcome [11]: inactive
outcome [12]: inactive
outcome [14]: inactive
outcome [18]: inactive

OC[C@@H](O)[C@H](O)[C@@H](O)[C@@H](O)CO
outcome [1]: inactive
outcome [15]: inactive
outcome [2]: inactive
outcome [3]: inactive
outcome [4]: inactive
outcome [5]: inactive
outcome [7]: inactive
outcome [8]: inactive
outcome [10]: inactive
outcome [11]: inactive
outcome [12]: inactive
outcome [13]: inactive
outcome [14]: inactive
outcome [18]: inactive
